We go through 40 molecules from PubChem BioAssay (Tox21).

Records with an inconclusive call do not appear. Activity calls are given as the source filed them. The call rests on the fitted dose curve; in most records, active means well fitted activation curve with a large enough effect in the signal ratio in the repeat runs (not every such curve was filed as active); inconclusive means weak or mixed curves; inactive means flat fitted curve, though single readings scatter; the % refers to the signal ratio.

The experiment is described as follows: qHTS assay to identify small molecule agonists of the hypoxia (HIF-1) signaling pathway (AID 1224846). The following applies: HRE-bla ME-180 cells, beta-lactamase ratio, 17 h; series mostly up to 76.8 µM. An excerpt: U.S. Tox21 Program National Center for Advancing Translational Sciences [NCATS] NIH Chemical Genomics Center [NCGC] U.S. Environmental Protection Agency [EPA] National Institutes of Environmental Health Sciences [NIEHS] National Toxicology Program [NTP] U.S. Food and Drug Administration [FDA] Tox21 Assay Overview: Hypoxia-inducible factor-1 (HIF-1) is the major hypoxia-regulated transcription factor that controls cellular responses to low oxygen concentration. HIF-1 is composed of two subunits: hypoxia responsive HIF-1-alpha and constitutively expressed HIF-1-beta, which is also known as aryl hydrocarbon receptor nuclear translocator. During hypoxic conditions, HIF-1-alpha heterodimerizes with HIF-1-beta and translocates into the nucleus where the HIF-1 complex binds to the hypoxia-response element (HRE) and activates expression of target genes such as VEGF (vascular endothelial growth factor). The HIF-1 pathway is essential to normal growth and development, and is involved in the pathophysiology of cancer, inflammation, and ischemia. Using a beta-lactamase reporter-gene under control of the hypoxia response element, a cell-based assay [CellSensor(TM) HRE-bla ME-180 from Life Technologies, Carlsbad, CA] was used to measure hypoxia-induced signaling. Tox21 10K library compounds were measured for their ability to induce the reporter gene activity.
Tox21 Assay Protocol Summary: HRE-bla ME-180 cells were dispensed at 2,000 cells per well in 6 uL of assay medium containing 0.5% dialyzed FBS into black wall/clear-bottom 1536-well plates using a Multidrop Combi (Thermo Scientific, Waltham, MA) dispenser. After the assay plates were incubated at 37C and 5% CO2 for 5 hrs, 23 nL of compounds dissolved in DMSO, positive controls or DMSO only was transferred to each well of the assay plate using a Pintool station (Kalypsys, San Diego, CA). The assay plates were incubated at 37C and 5% CO2 for 17 hrs. One uL of LiveBLAzerTM B/G FRET substrate (CCF4-AM) (Life Technologies) was added to each well using a Flying Reagent Dispenser (Aurora Discovery, San Diego, CA).
On the technique in general: qHTS replaces the single test concentration by a dilution series.
As for `S=c1[nH]c2ccccc2[nH]1`, the outcome was inactive.
As for `Cc1cc(Cl)ccc1N=CN(C)C`, the entry is “inactive”; as for `O=NN(c1ccccc1)c1ccccc1`, “inactive”; as for `O=C1CCCO1`, “inactive”.
As to `CC(C)(O)C#N`, the outcome was inactive.
As for `COP(=S)(OC)SCn1nnc2ccccc2c1=O`, the entry is “inactive”.
To `CC(C)=CC1C(C(=O)OCN2C(=O)C3=C(CCCC3)C2=O)C1(C)C` (stereo not given) belongs “inactive”.
As for `CCCCCCCCCC(CC)c1ccc(S(=O)(=O)O)cc1` (stereo not given), the entry is “inactive”; as for `Nc1ncn[nH]1`, “inactive”; as for `ClC(Cl)=C(Cl)C(Cl)=C(Cl)Cl`, “inactive”.
With `CCOP(=S)(OCC)OP(=S)(OCC)OCC`, the outcome was inactive.
To `CCOP(=S)(OCC)SCn1c(=O)oc2cc(Cl)ccc21` belongs “inactive”; to `ClCc1ccccn1`, “inactive”.
To `O=C(O)c1nn(Cc2ccc(Cl)cc2Cl)c2ccccc12` belongs “inactive”; to `CC1=C(C(=O)Nc2ccccc2)SCCO1`, “inactive”; to `CC1(C)Cc2cccc(O)c2O1`, “inactive”.
As for `Clc1ccccc1-c1nnc(-c2ccccc2Cl)nn1`, the entry is “inactive”.
In the case of `CN(C)P(=O)(N(C)C)N(C)C`, the result was inactive.
In the case of `CCCCOC(=O)COC(=O)c1ccccc1C(=O)OCCCC`, the result was inactive.
To `C[C@]12CCC(=O)C=C1CC[C@@H]1[C@@H]2CC[C@@]2(C)[C@H]1CC[C@]2(C)O` belongs “inactive”.
To `CCC(=O)Nc1ccc(Cl)c(Cl)c1` belongs “inactive”; to `CCOP(=O)(O)OCC` (tested in a mixture with another compound), “inactive”.
To `CCCCOCC1CO1` (stereo not given) belongs “inactive”; to `COP(=S)(OC)Oc1ccc(S(=O)(=O)N(C)C)cc1`, “inactive”; to `COP(=O)(NC(C)=O)SC` (stereo not given), “inactive”.
As for `CC(C)(O)C(=O)Nc1ccc([N+](=O)[O-])c(C(F)(F)F)c1`, the result was inactive.
As for `CC(C)(C#N)N=NC(C)(C)C#N`, the entry is “inactive”; as for `CC(C)=CC1C(C(=O)OCc2cccc(Oc3ccccc3)c2)C1(C)C` (stereo not given), “inactive”; as for `O=[N+]([O-])c1ccc(Nc2ccccc2)cc1`, “inactive”.
As for `N#CCCCCC#N`, the entry is “inactive”; as for `Cl`, “inactive”.
To `Clc1ccc(C(Cl)(Cl)Cl)cc1` belongs “inactive”; to `COc1ccc(CO)cc1`, “inactive”.
As for `COc1ccc(C=O)cc1OC`, the result was inactive.
To `CCNCC` belongs “inactive”; to `CCOP(=S)(OCC)SCSC(C)(C)C`, “inactive”.
As to `C[C@]12CC[C@H]3[C@@H](CCC4=CC(=O)CC[C@@H]43)[C@@H]1CC[C@@H]2O`, the result was inactive.
To `c1ccc2c(c1)Nc1ccccc1S2` belongs “inactive”; to `COc1ccc(O)c(C(C)(C)C)c1`, “inactive”; to `O=[N+]([O-])/N=C1\NCCN1Cc1ccc(Cl)nc1`, “inactive”.
